Dicer inh – human Dicer pre-microRNA cleavage inhibition; Q9UPY3; cat-ELCCA pre-miR-21 Dicer processing, chemiluminescence; active compounds read high; z-score at 25 µM; 6% of 47,000 active; AID 1347074; in the data active = z-score above about 3, passing the limit was not always enough;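 note: plate controls were vehicle for no effect and no enzyme for full effect; higher signal means more uncleaved substrate so more Dicer inhibition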
* = called active by the depositor. Many of the other results were omitted from the sample, so hits are more common in it than they were.

SMILES	Dicer inh
COc1ccc(-n2ccc(-c3ccccc3)nc2=S)cc1	0.19
CCc1ccc(CN2CCN(C3CCCC(C)C3)CC2)cc1 (stereo unspecified)	3*
CCOc1cc(C2Nc3c(C)cc(C)cc3-c3cc(C)nn32)ccc1O (stereo unspecified)	0.34
COc1ccc(C2C(C(=O)OC3CCCCC3)=C(C)NC3=C2C(=O)CC(C)(C)C3)cc1OC (stereo unspecified)	-0.17
CCCCN(CCCC)Cc1c(C)[nH]c2ccccc2c1=O	1.6
COc1ccc(N2C(=O)CC(SCC(=O)Nc3ccc(Br)cc3)C2=O)cc1 (stereo unspecified)	-0.16
CC(C)n1c(SCC(=O)C(C)(C)C)nc2cc(C(F)(F)F)ccc21	-0.28
Oc1ccccc1-c1nc2ccccc2[nH]1	3.2*
CCc1nc(SCC(=O)O)n[nH]1	-0.16
COc1ccc(CCNC(=S)NC(=O)c2ccccc2)cc1OC	0.83
CCOC(=O)C1=C(C)Nc2nnnn2C1c1ccc(OC)cc1 (stereo unspecified)	0.47
COc1cc(C2C(C(=O)c3cc4ccccc4o3)=C(O)C(=O)N2CCN(C)C)ccc1O (stereo unspecified)	0.11
CC(C)(C)NC(=S)N/N=C/c1c(Cl)cccc1Cl	-2
CCCCn1c(=O)oc2ccc(C)cc21	3.6*
CC(C)(C)Nc1nc(C(N)=O)nc(N2CCOCC2)n1	5.1*
CSC1=C(C#N)C(=O)NC(c2ccccc2O)S1 (stereo unspecified)	-0.17
CCc1nnc(NC(=O)CSc2nnnn2-c2ccccc2)s1	1.8
CSc1scc(NC(=O)Nc2cccc(Cl)c2)c1S(=O)(=O)C(C)C	-0.57
CCOc1ccc(C)cc1S(=O)(=O)n1cc(C)nc1CC	-0.42
Cc1c(S(=O)(=O)c2ccc(Cl)cc2)csc1S(=O)(=O)N1CCCCC1	2.1
COc1ccc(S(=O)(=O)n2ccnc2)cc1C	-1
O=S(=O)(CCSc1nccc(-c2cccs2)n1)c1ccc(F)cc1	0.76
Cc1c(C)c(C)c(CSC(N)=Nc2ccc(F)cc2)c(C)c1C	3.3*
COc1ccc(N2C(=O)C3CC=CC(C)C3C2=O)cc1 (stereo unspecified)	5.5*
c1ccc2oc(NC3=NCN(Cc4ccc5c(c4)OCO5)CN3)nc2c1	2.3
SMILES	Dicer inh
CC1(C)CC(=O)C2=C(C1)Nc1ncnn1C2c1ccc(Cl)cc1 (stereo unspecified)	3.2*
Cn1nc(-c2ccc(-c3ccn(S(C)(=O)=O)n3)s2)cc1C(F)(F)F	4*
CCOc1ccc(-n2c(O)cnc2Nc2nc(C)cc(C)n2)cc1	1.3
O=C(CN1C(=O)C(=O)c2ccccc21)Nc1ccccc1F	0.82
COC(=O)c1c(C)oc2ccc(O)cc12	1.5
CCc1ccc(C2Nc3cccc4cccc(c34)N2)cc1	0.54
COc1cccc(/C=C2/SC(=S)N(C)C2=O)c1O	7.7*
Cc1cc(NC(=O)CSCC(=O)O)n(C)n1	0.36
Nc1nc(N2CCCCC2)ncc1S(=O)(=O)c1ccc(Cl)cc1	0.72
COC(=O)Cn1nnc2sc3c(c2c1=O)CCCC3	1
CC1CCN(c2oc(-c3ccco3)nc2S(=O)(=O)c2ccc(Cl)cc2)CC1	-0.04
CNc1scnc1S(=O)(=O)c1ccc(C)cc1	0.76
CCCCC(=O)N(c1ccc2oc(=O)sc2c1)S(=O)(=O)c1ccccc1	-0.63
Fc1ccccc1CN1CCN(C2CCCC2)CC1	5.3*
CC(C)(C)OC(=O)N1CCN(C(=O)/C=C/C(=O)O)CC1	-0.77
CCOC(=O)c1c(C)n(C)c2ccc(OCC(O)CN3CCOCC3)cc12 (stereo unspecified)	1.9
c1ccc2c(c1)nc1n2CN(Cc2ccc3c(c2)OCO3)CN1	3.5*
CCSc1nc2c(c(=O)[nH]1)C1(CCCC1)Cc1ccccc1-2	0.22
O=C1C2ON(c3ccccc3)C(c3cc(Br)ccc3O)C2C(=O)N1c1ccccc1 (stereo unspecified)	4.7*
Oc1ccccc1C1=NN2C(C1)c1ccccc1OC2c1cccnc1 (stereo unspecified)	12*
O=C(O)c1cc(NC(=O)C2CCN(c3nccc(C(F)(F)F)n3)CC2)ccc1N1CCOCC1	-0.66
CCOC(=O)c1c(NC(=O)CC)sc2c1CCC2	1.4
O=C(NC1CCSC1=O)c1ccc(-c2ccccc2)cc1 (stereo unspecified)	-1.8
CC(O)CN1C(=O)c2cccc3cc([N+](=O)[O-])cc(c23)C1=O (stereo unspecified)	1.8
COC(=O)C1=C(C)N=C2SCCC(=O)N2C1c1cccc(Cl)c1 (stereo unspecified)	-0.77
SMILES	Dicer inh
CCOc1c(Nc2cccc(OC)c2)c(=O)c1=O	-0.58
Cc1cc(C)c2c(n1)sc1c(N3CCN(c4ccccc4)CC3)ncnc12	1.4
Nc1nnc(-c2cc(-c3ccc(O)cc3)on2)o1	0.11
O=C(Cn1nnc(-c2ccccc2C(F)(F)F)n1)NNS(=O)(=O)c1cccc(Cl)c1	0.86
Cc1ccc(C)c(C(=O)/C=C/C(=O)O)c1	1.7
COc1ccc(N2C(=O)CC(N3CCN(C)CC3)C2=O)cc1 (stereo unspecified)	-1.6
COc1ccc(N(C2C=CS(=O)(=O)C2)S(=O)(=O)c2ccc(Cl)cc2)cc1 (stereo unspecified)	-1
CCOC(=O)c1c(C)oc2ccc(OC(C)=O)cc12	6.7
CCN1C(=O)C2(/C(=C(/O)c3ccc(OC)cc3)C(=O)C(=O)N2CCCOC)c2ccccc21 (stereo unspecified)	2
O=C(O)C1C2C=CC3(CN(CCc4ccccc4)C(=O)C13)O2 (stereo unspecified)	-0.96
COc1cc(OC)cc(C(=O)Nc2nc3c(s2)CCc2cc(OC)ccc2-3)c1	0.56
Cc1cc(C)c2nc(C3C(=O)c4ccccc4C3=O)ccc2c1	-1.2
Cc1oc2ccc(NS(=O)(=O)c3ccc(F)cc3)cc2c1C(=O)O	-1.6
COc1cc2ncnc(NCCO)c2cc1OC	-1.4
COc1ccc(-c2nnc(Nc3ccc4c(c3)ncn4C)c3ccccc23)cc1	2.6
COc1ccc(C(=O)c2c(C)oc3ccc(O)c(CN(C)C)c23)cc1	-1.6
CN1CCN(C(=O)N2c3ccccc3Sc3ccccc32)CC1	3.4*
CCC12CN3CC(CC)(CN(C1)C3c1ccc(F)cc1)C2=O (stereo unspecified)	0.14
O=C(O)CSCC(=O)NC(c1ccccc1)c1ccccc1	-1.8
CCOC(=O)NC1(NCC(C)C)Oc2ccccc2O1	6*
Cc1cc2nc(-c3cccc(Br)c3)cc(C(F)(F)F)n2n1	-1.5
Cc1nn(-c2cccc(Cl)c2)c2oc(=O)cc(C(F)(F)F)c12	-4
CN1CCc2cc(Cl)c(O)cc2[C@@H](c2ccccc2)C1	0.58
CCc1ccc(C2C(C(=O)OCCOC)=C(C)N=C3SCCC(=O)N32)cc1 (stereo unspecified)	0.33
Nc1cc(C(F)(F)F)ccc1NCc1ccccc1	0.76
CCOC(=O)c1oc2cc(O)ccc2c(=O)c1-c1ccc2c(c1)OCCO2	2.6
CC1=C(C(=O)OCc2ccccc2)C(c2cccc(O)c2)C2=C(CC(c3ccccc3)CC2=O)N1 (stereo unspecified)	3*
C/C(=N/O)c1nnc2cc(C)nn2c1C	-1.5
Cc1ccccc1CNCC1CCCO1 (stereo unspecified)	0.52
CC(C)(C)C1=CC=Nn2cnnc2S1	-0.26

Screens (PubChem BioAssay)
